Compounds with a hit are over-represented: about 28% of the library has one in this group of screens.
CD11b adhes enh: enhancers of CD11b/CD18 adhesion to fibrinogen, primary screen, K562 cells, luminescence | Integrin beta-2 (Homo sapiens) + Integrin alpha-M (Homo sapiens), P05107+P11215 | ATPlite luminescence | activation, % at 10 µM | 0.07% of 93,000 active | AID 1499, 2009;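 active = 10 µM primary screen giving 50% or more activity, confirmed by 40% or more on retest at that dose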
CYP2C9 inhib: blockers of cytochrome P450 2C9 activity – biochemical, luminescence, ADME assay, primary screen; inhibition, % at 5 µM; CYP2C9 Supersomes, luciferin-H conversion; 20% of 96,000 active; P11712;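 active = blocking of liver enzyme CYP2C9 beyond about 50% at 5 µM, limit read from the data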
Target sequence (P11712 whole entry, looked up): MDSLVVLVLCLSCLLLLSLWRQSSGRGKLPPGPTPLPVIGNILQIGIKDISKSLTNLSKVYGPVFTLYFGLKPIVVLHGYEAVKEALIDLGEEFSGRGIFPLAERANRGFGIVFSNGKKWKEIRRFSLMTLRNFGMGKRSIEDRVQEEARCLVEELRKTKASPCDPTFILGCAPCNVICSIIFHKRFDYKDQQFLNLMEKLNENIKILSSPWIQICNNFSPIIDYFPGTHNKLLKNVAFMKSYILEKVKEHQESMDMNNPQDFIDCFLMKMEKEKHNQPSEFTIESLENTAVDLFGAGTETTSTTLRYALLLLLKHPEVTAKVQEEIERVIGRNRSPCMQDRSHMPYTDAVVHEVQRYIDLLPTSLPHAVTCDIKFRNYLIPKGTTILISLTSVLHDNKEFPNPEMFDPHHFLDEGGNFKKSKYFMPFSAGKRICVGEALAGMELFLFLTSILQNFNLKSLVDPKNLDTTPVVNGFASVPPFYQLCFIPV
CYP2C19 inh: blockers of cytochrome P450 2C19 activity – biochemical, luminescence, ADME assay, primary screen; P33261; CYP2C19 Supersomes, luciferin-H EGE luminescence, 30 min; inhibition, % at 5 µM; 21% of 96,000 active; AID 778, 2007;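 active = CYP2C19 inhibition above a set limit at 5 µM in the primary screen, cut at about 50% in these data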;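 also: plate controls were negative control wells for no effect and 2.5 mM tranylcypromine positive control for full effect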
CYP2C9 activ: human CYP2C9 activators, primary screen, biochemical, luminescence | Cytochrome P450 2C9 (Homo sapiens), P11712 | activation factor at 5 µM | recombinant CYP2C9, luciferin-H conversion; stronger effect = higher value; factor 1 = untreated enzyme, 0 = blocked | AID 1024, 2008 | 1.4% of 96,000 active;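 active = activation factor of 2 or more for CYP2C9 at a 5 µM dose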;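 also: 0 = sulfaphenazole-blocked wells and 1 = vehicle-only wells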
CYP2C19 activ: human CYP2C19 activators, primary screen, biochemical, luminescence; Cytochrome P450 2C19 (Homo sapiens), P33261; recombinant CYP2C19, luciferin-H EGE luminescence; stronger effect = higher value; 0 = fully inhibited enzyme, 1 = untreated enzyme; activation factor at 5 µM; 96,000 tested, under 10 active; AID 1025, 2008;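 active = activation factor of at least 2 at 5 µM in the primary screen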;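 also: 0 = wells with 2.5 mM tranylcypromine and 1 = vehicle-only wells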
CD11b adhes inh: inhibitors of CD11b/CD18 adhesion to fibrinogen, primary screen, K562 cells, luminescence; ATPlite luminescence; Mn2+ added to activate the integrin; 0.54% of 93,000 active; Integrin beta-2 (Homo sapiens) + Integrin alpha-M (Homo sapiens), P05107+P11215; inhibition, % at 10 µM;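 active = primary inhibition of 50% or more at 10 µM, then 40% or more on retest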
Numbers without * were called inactive; · = no result given.

SMILES	CD11b adhes enh	CYP2C9 inhib	CYP2C19 inh	CYP2C9 activ	CYP2C19 activ	CD11b adhes inh
O=C(CN1C(=O)COc2ccccc21)NCCC1=CCCCC1	-3	16	81*	0.8	0.2	-5
COc1ccc2nc(NC(=O)CSc3ccccc3)sc2c1	-6	63*	31	0.4	0.7	-20
COC(=O)c1ccccc1NC1=C/C(=N\S(=O)(=O)c2cccs2)c2ccccc2C1=O	-1	83*	67*	0.2	0.3	38
COc1ccc(S(=O)(=O)NCc2ccc3c(c2)OCO3)cc1C	-1	24	100*	0.8	0	-8
CCC(Sc1nc2ccc(N)cc2s1)C(=O)Nc1nccs1 (centres undefined)	-7	62*	77*	0.4	0.2	-1
CCN(C(=O)c1cc(Cl)ccc1OC)C1CCCCC1	0	96*	95*	0	0.1	-8
COc1ccc(N(CC(=O)Nc2ccc3c(c2)OCCO3)S(=O)(=O)c2cccnc2)cc1	2	48	25	0.5	0.8	-4
CCCCOc1ccccc1Cn1c(=O)oc2ccc(C)cc21	0	88*	87*	0.1	0.1	48
CCCCC(C(=O)NC(C)(C)C)N(Cc1ccco1)C(=O)c1snc(C(N)=O)c1N (centres undefined)	0	70*	58*	0.3	0.4	-6
O=C(CCCOc1ccc(Cl)cc1)N1CCOCC1	-1	1	87*	1	0.1	-52
c1cnc2ccc(C(c3nnnn3C3CCCCC3)N3CCN4CCCC4C3)cc2c1 (centres undefined)	-2	69*	-1	0.3	1	-10
COc1cc(OC)cc(-c2cc3nc(C)c(CCC(=O)O)c(C)n3n2)c1	-1	24	19	0.8	0.8	-18
Cc1ccc(NC(=O)CN(C)Cc2nc3ccccc3c(=O)[nH]2)c(Br)c1	-1	68*	28	0.3	0.7	3
CCSc1nc(C)c(C(C)=O)cc1C#N	2	10	26	0.9	0.7	-10
COc1ccc(N=C2S/C(=C\c3ccc(N4CCOCC4)o3)C(=O)N2CCc2c[nH]c3ccccc23)cc1	·	64*	32	0.4	0.7	·
Cc1cc(C(=O)OCC(=O)Nc2ccc(F)cc2)c(C)o1	1	-10	61*	1.1	0.4	6
C=CCn1c(SCC(=O)N2CCN(c3ccc(F)cc3)CC2)nnc1-c1cccs1	2	30	65*	0.7	0.3	10
Cn1nnnc1SCCNCc1cccc2ccccc12	0	15	86*	0.8	0.1	0
CC1CCC(NC(=O)C2CCN(c3cnccn3)CC2)CC1 (centres undefined)	-3	-11	53*	1.1	0.5	0
O=C(CSc1ncn(-c2ccccc2)n1)Nc1nc2ccccc2s1	-3	65*	65*	0.4	0.4	12
Cc1sc(NC(=O)c2cccs2)nc1-c1ccccc1	0	4	-6	1	1.1	0
Cc1cc2cc(CNC(=O)c3ccc4c(c3)OCO4)ccc2[nH]1	-1	12	42	0.9	0.6	-15
O=C1CCC([N+](=O)[O-])C(c2ccc(Cl)cc2)N1 (centres undefined)	3	-6	-5	1.1	1	11
CCOc1ncccc1C(=O)Nc1ccccc1C(=O)NCc1ccc2c(c1)OCO2	-2	75*	48	0.3	0.5	-18
NC(=O)c1nsc(C(=O)N(CC(=O)NCc2ccc3c(c2)OCO3)C2CCCC2)c1N	-1	-8	42	1.1	0.6	7
SMILES	CD11b adhes enh	CYP2C9 inhib	CYP2C19 inh	CYP2C9 activ	CYP2C19 activ	CD11b adhes inh
COc1ccc(NC(=O)CSc2nnc(Cc3cccn3C)n2CCc2ccccc2)c(OC)c1	·	47	75*	0.5	0.3	·
Cc1ccccc1CS(=O)(=O)CCC(=O)N1CCN(c2ccc(N3CCOCC3)nn2)CC1	10	-10	-8	1.1	1.1	-41
OCCN=C(c1ccccc1)C12CN3CN(CN(C3)C1)C2	-1	-4	-6	1	1.1	2
Cc1ccc(S(=O)(=O)NCCC(=O)N2CCN(Cc3ccccc3)CC2)cc1	·	5	52*	0.9	0.5	·
Cn1c(C(=O)O)c(CC(=O)Nc2ccc(F)cc2F)c2ccccc21	0	95*	78*	0	0.2	7
COC(=O)/C(=C/c1ccc(F)cc1)NC(C)=O	-4	·	·	·	·	-17
Cc1ccccc1OCCNC(=S)Nc1ccccc1	·	9	70*	0.9	0.3	·
CC(=O)N1N=C(c2ccco2)CC1c1ccc(Br)cc1 (centres undefined)	-1	·	·	·	·	-2
CCSc1ccccc1C(=O)N1CCN(c2ccccc2F)CC1	0	58*	54*	0.4	0.5	-8
O=C(CN1NS(=O)(=O)c2ccccc2C1=O)Nc1ccccc1OC(F)F	-2	34	13	0.7	0.9	1
CC(C)COP(=O)(c1ccc(N(C)C)cc1)C(Nc1ccccc1)c1ccccc1 (centres undefined)	2	·	·	·	·	3
CCn1c(=O)c(C(=O)CN2CCOCC2)c(N)n(Cc2ccccc2)c1=O	-2	-18	-19	1.2	1.2	26
Cc1c(/C=N/n2cnnc2)c2ccccc2n1CCOc1ccccc1	-5	45	79*	0.5	0.2	0
C=CCn1c(SCC(=O)NCc2ccc3c(c2)OCO3)nc2scc(-c3ccc(F)cc3)c2c1=O	-9	0	-12	1	1.1	-2
COc1ccc(NC(=O)N(CCO)Cc2cc3c(C)cc(C)cc3[nH]c2=O)cc1	-4	1	3	1	1	-4
O=C(Nc1ccccc1C(=O)O)c1ccccc1	-4	38	5	0.6	1	-22
CCCCCCCCOC(=O)C(NC(=O)CCC(=O)Nc1ccc(S(N)(=O)=O)cc1)C(O)c1ccccc1 (centres undefined)	41	62*	54*	0.4	0.5	16
O=C(CN1CCOCC1)Nc1ccccc1-c1ccccc1	4	-1	24	1	0.8	-6
COC(=O)c1c(N)sc(C(C)=O)c1C	0	5	-1	1	1	1
CCOC(=O)C1=C(c2ccccc2)N=C2SCC(=O)N2C1c1ccc(OC)c(OC)c1 (centres undefined)	-3	21	10	0.8	0.9	3
COc1cc(CNCCc2ccccc2)ccc1OCc1ccc(Cl)nc1	-4	35	68*	0.7	0.3	1
CCCCCn1c(=O)[nH]c2cc(C(=O)NCc3ccco3)ccc2c1=O	-4	34	22	0.7	0.8	-5
Cc1sc2nc(C(C)C)nc(SCC(=O)N3CCN(C(=O)c4ccco4)CC3)c2c1C	2	92*	80*	0.1	0.2	3

Screens from PubChem BioAssay.
